For eleven compounds, z-score and composite z-score results are on record in PubChem BioAssay.

Experiment [1] can be described thus: optical density shifts of acrAB sulA E. coli – strain DRC41, OD650, 48 h, E. coli filamentation inducer project, primary screen (AID 1152).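 Note: E. coli MC1000 strain DRC41 lacking acrAB efflux pump and sulA.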 The note with it: higher = more signal, called active from +8 up or from −8 down.
The nature of experiment [2]: probe aLefty1 binding on compound microarray – biochemical, small-molecule microarray, 635/667 nm fluorescence, primary screen (AID 1153).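 Note: score merges spot fluorescence with signal-to-noise ratio from the scanned slide images.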 The note with it: higher = more signal.
The nature of experiment [3]: plasmodial surface anion channel blockers, osmotic lysis – cell-based, P. falciparum Indochina, OD700, 1 h, primary screen (AID 1154). The note with it: P. falciparum Indochina infected RBC osmotic lysis, higher = more signal, called active from +8 up or from −8 down.
Experiment [4] is described as follows: plasmodial surface anion channel blockers, osmotic lysis – cell-based, P. falciparum Indochina, OD700, 2 h, primary screen (AID 1155).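 Note: lysis reports solute entry through the parasite surface anion channel PSAC.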 The note with it: P. falciparum Indochina infected erythrocytes, higher = more signal, called active from +8 up or from −8 down.
A short description of experiment [5]: changes in parasitized red cell lysis, either direction – P. falciparum Indochina, OD700, 3 h, PSAC antagonist project, primary screen (AID 1156). The note with it: P. falciparum-infected erythrocytes, osmotic lysis, higher = more signal, called active from +8 up or from −8 down.
Experiment [6] can be described thus: plasmodial surface anion channel blockers, osmotic lysis – cell-based, P. falciparum Indochina, OD700, 18 h, primary screen (AID 1157). The note with it: P. falciparum Indochina infected erythrocytes, osmotic lysis OD700, 18 h; higher = more signal, called active from +8 up or from −8 down.
A short description of experiment [7]: S6 kinase pathway phospho-S6 level changes – cell-based, A549, cytoblot, luminescence, serum-stimulated, primary screen (AID 1158).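 Note: serum-stimulated A549 lung adenocarcinoma cells; signal is phosphorylated S6 detected by cytoblot immunostaining with HRP secondary.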 The note with it: 5 h, higher = more signal.
Experiment [8] concerns the target NADPH oxidase 2 (Homo sapiens) (UniProt P04839). As to the kind of experiment: compounds shifting NOX2 Amplex Red fluorescence – cell-based, HEK293-NOX2, PMA-stimulated, NOX inhibitor project, primary screen (AID 1159). Note: test concentration not given here. The note with it: 45 min, higher = more signal, called active from +8 up or from −8 down.
Experiment [9] deals with NADPH oxidase 4 (Homo sapiens) (UniProt Q9NPH5). As to the kind of experiment: compounds shifting NOX4 Amplex Red fluorescence – cell-based, HEK293-NOX4, tetracycline-induced, NOX inhibitor project, primary screen (AID 1160). The note with it: HEK293-NOX4, Amplex Red H2O2 fluorescence, 45 min; higher = more signal, called active from +8 up or from −8 down.
Chain of NADPH oxidase 4 (Homo sapiens) (Q9NPH5 whole entry, looked up): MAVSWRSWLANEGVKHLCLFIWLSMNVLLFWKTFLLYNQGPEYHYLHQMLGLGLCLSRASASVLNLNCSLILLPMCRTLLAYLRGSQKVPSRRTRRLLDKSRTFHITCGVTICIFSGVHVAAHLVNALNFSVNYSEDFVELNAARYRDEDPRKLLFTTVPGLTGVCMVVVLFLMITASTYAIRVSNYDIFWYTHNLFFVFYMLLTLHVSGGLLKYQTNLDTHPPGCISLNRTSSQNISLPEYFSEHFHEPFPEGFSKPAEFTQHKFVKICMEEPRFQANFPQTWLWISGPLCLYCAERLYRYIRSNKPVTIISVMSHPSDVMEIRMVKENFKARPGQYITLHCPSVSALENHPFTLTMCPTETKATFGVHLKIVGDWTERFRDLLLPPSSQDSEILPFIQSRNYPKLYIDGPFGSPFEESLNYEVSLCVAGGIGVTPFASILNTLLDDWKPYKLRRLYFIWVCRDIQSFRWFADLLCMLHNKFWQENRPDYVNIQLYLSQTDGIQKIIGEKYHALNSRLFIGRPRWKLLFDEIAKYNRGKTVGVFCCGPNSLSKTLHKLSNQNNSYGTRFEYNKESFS
Experiment [10] has as its target NADPH oxidase 5 (Homo sapiens) (UniProt Q96PH1). As to the kind of experiment: compounds shifting NOX5 Amplex Red fluorescence – cell-based, HEK293-NOX5, NOX inhibitor project, primary screen (AID 1161). The note with it: HEK293-NOX5, ionomycin, 45 min, higher = more signal.

Activity calls are given as the source filed them.

Chain of NADPH oxidase 5 (Homo sapiens) (Q96PH1 whole entry, looked up): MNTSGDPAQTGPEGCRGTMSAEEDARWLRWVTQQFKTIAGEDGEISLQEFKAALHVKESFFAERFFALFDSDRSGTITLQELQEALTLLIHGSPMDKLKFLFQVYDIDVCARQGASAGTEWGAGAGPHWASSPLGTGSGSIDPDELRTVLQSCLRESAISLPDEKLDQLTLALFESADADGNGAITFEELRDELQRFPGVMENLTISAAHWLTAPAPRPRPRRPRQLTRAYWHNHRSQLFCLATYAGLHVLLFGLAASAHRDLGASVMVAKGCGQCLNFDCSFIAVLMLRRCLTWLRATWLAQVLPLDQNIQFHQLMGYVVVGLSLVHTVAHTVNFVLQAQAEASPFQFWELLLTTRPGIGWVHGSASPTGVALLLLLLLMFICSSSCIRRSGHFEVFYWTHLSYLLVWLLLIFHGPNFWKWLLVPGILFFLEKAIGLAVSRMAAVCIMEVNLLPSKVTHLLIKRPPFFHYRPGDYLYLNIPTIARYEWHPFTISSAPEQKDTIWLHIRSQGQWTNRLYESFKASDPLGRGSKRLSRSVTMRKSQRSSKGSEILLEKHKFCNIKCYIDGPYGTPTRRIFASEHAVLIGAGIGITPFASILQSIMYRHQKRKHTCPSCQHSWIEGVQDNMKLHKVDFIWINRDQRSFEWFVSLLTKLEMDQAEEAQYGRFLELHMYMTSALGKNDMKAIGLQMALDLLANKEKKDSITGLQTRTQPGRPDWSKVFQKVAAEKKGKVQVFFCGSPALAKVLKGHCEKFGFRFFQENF
Chain of NADPH oxidase 2 (Homo sapiens) (P04839 whole entry, looked up): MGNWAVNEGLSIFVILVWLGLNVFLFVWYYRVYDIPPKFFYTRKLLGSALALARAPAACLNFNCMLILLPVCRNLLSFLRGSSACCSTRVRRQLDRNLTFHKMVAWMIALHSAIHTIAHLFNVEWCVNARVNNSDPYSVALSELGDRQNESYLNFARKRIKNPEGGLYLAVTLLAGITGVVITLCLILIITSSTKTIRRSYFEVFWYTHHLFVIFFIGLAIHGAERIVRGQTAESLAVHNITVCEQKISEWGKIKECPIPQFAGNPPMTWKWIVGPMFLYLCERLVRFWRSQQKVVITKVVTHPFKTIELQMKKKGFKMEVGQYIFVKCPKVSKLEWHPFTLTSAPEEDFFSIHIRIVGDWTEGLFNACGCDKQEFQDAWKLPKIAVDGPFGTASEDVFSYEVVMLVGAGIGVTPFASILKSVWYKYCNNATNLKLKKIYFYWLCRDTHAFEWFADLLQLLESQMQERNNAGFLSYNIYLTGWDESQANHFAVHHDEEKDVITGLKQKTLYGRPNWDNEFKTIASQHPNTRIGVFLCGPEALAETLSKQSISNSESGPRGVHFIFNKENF

In the case of `CCCC=C(CCC)[C@@H](NC(=O)Oc1ccc(F)cc1)c1ccc(C(=O)OC)cc1`, the z-score in [1] is -0.755 (inactive); in experiment [3], 0.454 (inactive); in [4], 1.34 (inactive); in experiment [5] it was -1.54 (inactive); in experiment [6], 1.35 (inactive); in experiment [7] it was 0.298. Moreover, the values for the z-score in [8], in [9] and in [10] were -0.395 (inactive), -1.17 (inactive) and -0.592, respectively. Moreover, the composite z-score in [2] stood at 0.221.
As to `O=C1[C@H]2C=C(Br)[C@H](C[C@@H]2c2ccccc2)[C@@]12CO2`, the z-score is -1.47 (inactive) in [1]; 1.22 (inactive) in experiment [3]; 0.497 (inactive) in experiment [4]; 0.637 (inactive) in [5]; 0.279 (inactive) in experiment [6]; -0.327 in [7]. The z-score in experiment [8] was 0.242 (inactive); in experiment [9] it was 0.141 (inactive); in [10], -0.855. In experiment [2], this compound registered a composite z-score of 0.0041.
As to `COC(=O)c1c(CC[C@@H](CO)NC(=O)N[C@H](Cn2cc(Cc3ccccc3)nn2)C(C)C)oc(C(C)=O)c1C(=O)OC`, the z-score is 0.618 (inactive) in experiment [1]; 1.62 (inactive) in experiment [3]; -0.452 (inactive) in experiment [4]; 0.695 (inactive) in [5]; -0.177 (inactive) in [6]; 1.53 in experiment [7]. Also, the z-score in experiment [8] was -3.91 (inactive); in [9], -1.31 (inactive); in experiment [10], 0.197. The compound also came in with a composite z-score in [2] of -0.101.
As for `COCCOC(=O)N1C(=O)[C@@]2(c3ccccc31)[C@H](c1ccccc1OCCO)N1[C@H](c3ccccc3)[C@H](c3ccccc3)OC(=O)[C@H]1[C@@H]2C(=O)Nc1nc2ccccc2s1`, the z-score was 1.57 (inactive) in experiment [1]; 3.27 (inactive) in [3]; 2.77 (inactive) in experiment [4]; 1.37 (inactive) in [5]; 1.84 (inactive) in [6]; 0.59 in experiment [7]. Besides, the results for the z-score in [8], in experiment [9] and in [10] were 1.39 (inactive), 1.41 (inactive) and 0.676, respectively. For the same compound, in experiment [2], the composite z-score was found to be 0.523.
Consider `COCCCN1C(=O)[C@@]2(Cc3ccccc31)c1ccccc1C(=O)N(Cc1ccccc1C(F)(F)F)[C@H]2c1ccc(CO)cc1`, for which the z-score was -0.125 (inactive) in experiment [1]; 0.512 (inactive) in [3]; 0.635 (inactive) in [4]; -0.101 (inactive) in [5]; 0.427 (inactive) in [6]; 0.0136 in experiment [7]. The values for the z-score in [8], in experiment [9] and in experiment [10] were -0.767 (inactive), -0.607 (inactive) and 0.77, respectively. The composite z-score in [2] is -0.208.
For the compound `CCOc1cc(C(O)C2C=CC3C(=O)N(c4ccccc4)C(=O)C3N2Nc2ccccc2)ccc1O` (stereo not given), the z-score in experiment [1] was -0.39 (inactive); in [3], 6.39 (inactive); in experiment [4], 1.31 (inactive); in experiment [5] it was -0.343 (inactive); in [6] it was 0.949 (inactive); in experiment [7], -0.883. Besides, the z-score in experiment [8] was -1.19 (inactive); in experiment [9], -1.37 (inactive); in [10], -2.34. In experiment [2], this compound registered a composite z-score of -0.103.
For the compound `C[C@@]1([C@@H](NC(=O)c2ccccc2)c2ccc(-c3ccccc3)cc2)C[C@H]1C1CCCCC1`, the z-score in [1] was -2.22 (inactive); in [3] it was -0.118 (inactive); in experiment [4], 0.28 (inactive); in experiment [5], 0.833 (inactive); in [6] it was 0.888 (inactive); in experiment [7] it was 0.994. Also, the z-score is -0.658 (inactive) in experiment [8], -1.06 (inactive) in experiment [9] and -0.782 in experiment [10]. In experiment [2], the composite z-score was found to be 0.476.
On to `O=C1c2ccccc2[C@](Cc2ccccc2I)(C(=O)NC2CC2)[C@H](c2ccc(CO)cc2)N1C1CCCCC1`, for which the z-score was 0.0304 (inactive) in [1]; 22.5 (active) in experiment [3]; 5.2 (inactive) in experiment [4]; 3.82 (inactive) in experiment [5]; 1.36 (inactive) in experiment [6]; -0.471 in experiment [7]. The z-score in [8] is 0.478 (inactive); in experiment [9] it was 1.06 (inactive); in [10] it was 2.45. Besides, the composite z-score in experiment [2] came out at 0.166.
For `C=CCC(OC(C)=O)[C@@H]1[C@@H](N(Cc2ccc(-c3ccccc3)cc2)C(=O)Cc2ccc(F)cc2)c2cc(OCCCO)ccc2N1C(=O)c1ccc(-c2ccccc2)cc1` (stereo not given in full), the z-score in experiment [1] is 2.08 (inactive); in experiment [3] it was 0.66 (inactive); in [4], -0.221 (inactive); in [5], -0.567 (inactive); in [6], -0.154 (inactive); in experiment [7] it was 1.26. The z-score in [8] was -1.49 (inactive); in experiment [9], 0.414 (inactive); in experiment [10] it was 0.263. This compound also returned a composite z-score in experiment [2] of -0.0193.
Regarding `C=CCC(OC(C)=O)[C@@H]1[C@@H](N(Cc2ccc(-c3cccc(C(F)(F)F)c3)o2)C(=O)Cc2ccc(F)cc2)c2cc(OCCCO)ccc2N1C(=O)Cc1ccc(OC)cc1` (stereo not given in full), the z-score is 0.29 (inactive) in experiment [1]; 2.58 (inactive) in [3]; -0.307 (inactive) in [4]; -0.876 (inactive) in experiment [5]; -0.668 (inactive) in experiment [6]; 0.317 in experiment [7]. In addition, the z-score in [8] is -2.17 (inactive); in [9], 0.269 (inactive); in [10] it was -0.0149. Also, the composite z-score in experiment [2] is -0.191.
As for `COCCOC(=O)N1C(=O)[C@@]2(c3cc(C#Cc4ccc(OC)cc4)ccc31)[C@H](C(=O)N1CCCCCCC1)[C@H]1C(=O)O[C@H](c3ccccc3)[C@H](c3ccccc3)N1[C@@H]2c1ccc(OCCO)cc1`, the z-score in experiment [1] was 2.43 (inactive); in experiment [3], 7.28 (inactive); in [4] it was 1.09 (inactive); in experiment [5], 0.478 (inactive); in experiment [6], 0.442 (inactive); in [7], 1.93. Further, the z-score was 0.453 (inactive) in [8], 0.266 (inactive) in experiment [9] and -0.169 in [10]. Also, the composite z-score in [2] was 2.36.
